Several values for one entry are separate records, joined by “and”; a condition that tells them apart may be missing. Identical values can stand only once. A structure can be active in one record and inactive in another. Activity calls are given as the source filed them. The calls were made as follows: active = hit-call score of the fitted dose curve at least 0.9, where 1 is the maximum; inactive = score below 0.9.
Assay: ATG_NFI_CIS: Attagene CIS-FACTORIAL HepG2 Assay for human Nuclear Factor I (NFI) (AID 2282989)
Settings: HepG2 cis-regulatory reporter, NFI response element transcription; actives raise or lower the signal
Experimental: ATG_CIS is a cell-based, multiplexed-readout assay that uses HepG2, a human liver cell line, with measurements taken at 24 hours after chemical dosing in a 24-well plate.ATG_NFI_CIS is one of 52 assay component(s) measured or calculated from the ATG_CIS assay. It is designed to make measurements of mRNA induction, a form of inducible reporter, as detected with fluorescence intensity signals by Reverse transcription polymerase chain reaction (RT-PCR) and Capillary electrophoresis technology.Data from the assay component ATG_NFI_CIS was analyzed into 1 assay endpoint. This assay endpoint, ATG_NFI_CIS, was analyzed with bidirectional fitting relative to DMSO as the negative control and baseline of activity. Using a type of inducible reporter, measures of mRNA for gain or loss-of-signal activity can be used to understand the reporter gene at the transcription factor-level as they relate to the gene NFIA. Furthermore, this assay endpoint can be referred to as a primary readout, because this assay has produced multiple assay endpoints where this one serves a reporter gene function. To generalize the intended target to other relatable targets, this assay endpoint is annotated to the dna binding intended target family, where the subfamily is nuclear factor I.
Human liver HepG2 cells are transiently transfected with multiple reporter transcription units (MRTUs) in 6-well plates using FuGene 6 reagent (Roche; 3 ml FuGene/1 mg DNA). The MRTU constructs are regulated by a cis-regulating element (promoter). […] A major difference between the CIS and TRANS system is that in CIS activities of endogenous TFs are measured, whereas the TRANS assay evaluates changes in activities of exogenous, chimeric NR-Gal4 proteins. […] At the end of 24 hour incubation, total RNA was isolated using TriZol reagent (Invitrogen). The isolated RNA is then reverse-transcribed using oligo(dT) primer and Mo-MLV reverse transcriptase (Invitrogen) with DNAse I (Ambion) treatment for 30 min. The one-tenth of the produced cDNA was amplified by PCR using Taq DNA polymerase (Invitrogen) and two reporter sequence-specific primers. The PCR products were fluorescently labeled by primer extension with 6-arboxyfluorescein (6-FAM) 5'-labeled reporter sequence-specific primer (2 min at 95 C, 20 s at 68 C and 10 min at 72 C) and these products were digested with 5U of HpaI (New England Biolabs) for 2h at 37 C. The fragments were purified using Qiaquick PCR columns (Qiagen), analyzed on an ABI 3130xL genetic analyzer (Applied Biosystems) with peak positions identified by using a set of X-rhodamine (ROX)-labeled MapMarker1000 molecular weight standards (BioVentures). The raw capillary electrophoresis data was processed using Attagraph software (Attagene).

SMILES	outcome	AC50
CC(C)(O)C(=O)c1ccc(OCCO)cc1	inactive	–
C=C(C)CCCC(C)CCO (stereo not given)	inactive	–
CCCCOCCOCCO	inactive	–
CC(=O)CC(=O)N(C)C	inactive	–
O=C(c1ccc(OCCN2CCCCC2)cc1)c1c(-c2ccc(O)cc2)sc2cc(O)ccc12	inactive	8.99 µM (active) and 16.7 µM (active)
CC(=O)CCc1ccc(O)cc1	inactive	–
CCC(C)(CCCC(C)C)OC(C)=O (stereo not given)	inactive	–
C=CC(C)(CCC=C(C)C)OC(=O)CC (stereo not given)	inactive	–
CC12CCC(C1)C(C)(C)C2O (stereo not given)	inactive	–
CC1=CC[C@@H]2C[C@H]1C2(C)C	inactive	–
CC(C)OB(OC(C)C)OC(C)C	inactive	–
CC(=O)OC/C=C(C)/C=C/C=C(C)/C=C/C1=C(C)CCCC1(C)C	inactive	–
CC/C=C\C#N	inactive	–
CCC(=O)OC(C)(C)C1CC=C(C)CC1 (stereo not given)	inactive	–
CC(=O)c1ccc(C)cc1	inactive	–
Cc1cc(O)c2c(c1)C(=O)c1cc(O)cc(O)c1C2=O	–	8.34 µM (active)
CC(O)COCC(C)O (stereo not given)	inactive	–
COc1ccccc1O	inactive	–
CN(C)C(=O)Nc1ccccc1	inactive	–
O=Cc1ccccc1O	inactive	–

SMILES	outcome	AC50
Cc1cc(O)c(C)c(C)c1O	inactive	–
CCCCCCCCOC(C)=O	inactive	–
CCCO	inactive	–
CC(=O)OC(C)(C)C	inactive	–
CCCCCCCC(=O)N(C)C	inactive	–
FC(F)(F)c1ccc(Cl)c(Cl)c1	inactive	–
O=c1cc(-c2ccc(O)cc2)oc2cc(O)cc(O)c12	inactive	–
c1coc(CNc2ncnc3nc[nH]c23)c1	inactive	–
C=CC(=O)OCCCCCC	inactive	–
CCC=C(C)C=O	inactive	–
CCCCOCCOCCOCCO	inactive	–
NC(=O)c1cccnc1	inactive	–
CC(CCO)CC(C)(C)C (stereo not given)	inactive	–
O=C(O)c1ccc(C(=O)O)c(C(=O)O)c1	inactive	–
CCCCCCCCCCOC(=O)c1ccccc1C(=O)OCCCCCCCC	inactive	–
CCCCCCCCCCCCOC(C)=O	inactive	–
CCCCCCCCCCCCN1CCOCC1	inactive	–
Cc1cccc(O)c1	inactive	–
CC(C)C(=O)c1ccccc1	inactive	–
